Data on 96 compounds can be found in PubChem BioAssay AID1321 (The Scripps Research Institute Molecular Screening Center, 2008).

SMILES strings stand for the structures. Several values for one entry are separate records, joined by “and”; a condition that tells them apart may be missing. Equal entries are not always repeated. The whole screen tested about 220,000 compounds, of which about 2,600 (1.2%) were called active. Many of the other results were omitted from the sample, so actives are more common in it than they were. Unmarked numbers belong to inactive results.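 Rule for the calls: active = activation above the mean of all tested compounds plus 3 SD, set per screening run (cut at about 8.8% in these data); inactive = the rest.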

The target in the assay is Wee1-like protein kinase (Homo sapiens) (UniProt P30291). As to the kind of experiment: compounds stabilizing Wee1-luciferase fusion – cell-based, HeLa, Wee1K328M-luciferase, luminescence, primary screen (AID 1321).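 Note: cells exposed to compound for 20 h before luminescence read; 0% = DMSO alone and 100% = MG132 at 30 µM.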 Particulars: HeLa Luc-Wee1K328M stability, at 5 µM, stronger effect = higher value, 100% = proteasome inhibitor MG132 effect.
In the case of `O=C(CC1CCCCC1)NCc1ccc(F)cc1`, the reporter increase is 8.97% (active).
`Cc1ccc(NC(=S)NCc2ccccc2Cl)c(C)c1`: the reporter increase was 4.9%.
Take `O=C(O)[C@@H]1CCCN1c1ncnc2sc3c(c12)CCC3`: the reporter increase is 3.81%.
In the case of `CC1CCC(NC(=O)c2ccc(N3CCCC3=O)cc2)CC1` (stereo unspecified), the reporter increase was 0.06%.
As to `Cc1csc(/N=C/N(C)C)c1C#N`, the reporter increase is -2.57%.
With `CC(C)NS(=O)(=O)c1ccc(NC(=O)C2CCCCC2)cc1`, the reporter increase was -3.05%.
`COc1ccc(CNC(=O)CCC(=O)Nc2nnc(C(C)C)s2)cc1`: the reporter increase was 0.8%.
As for `Cc1cc(=O)[nH]c(SCC(=O)N2c3ccccc3CC2C)n1` (stereo unspecified), the reporter increase was -2.08%.
As for `Cc1nnc2n1N=C(c1ccc3c(c1)NC(=O)CO3)CS2`, the reporter increase is -1.74%.
Regarding `O=C(Nc1ccccc1N1CCOCC1)c1csc2c1CCCC2`, the reporter increase was -0.73%.
`Cc1ccc(COc2ccc(/C=N/NC(=O)CN3CCCCC3)cc2)cc1`: the reporter increase is 22.3% (active).
In the case of `Cc1ccc(Cc2cnc(NC(=O)/C(C#N)=C/c3ccc(-c4cccc([N+](=O)[O-])c4)o3)s2)cc1`, the reporter increase was -0.97%.
For the compound `COc1ccc(-c2ccc(OC(=O)NC3CCS(=O)(=O)C3)cc2)cc1` (stereo unspecified), the reporter increase was 9.29% (active).
Regarding `C/C(CC(=O)NC(C)c1ccccc1)=N\NC(N)=S` (stereo unspecified), the reporter increase was -1.77%.
`O=C(c1ccc(=O)oc1)N1CCC(C(O)(c2ccccc2)c2ccccc2)CC1`: the reporter increase is 4.74%.
The same measure for `COc1cccc(N(CC(=O)Nc2cccc(F)c2)S(C)(=O)=O)c1`: 8.9% (active); for `COc1ccc(-c2cc(C(=O)NCCCn3ccnc3)no2)cc1`: -0.75%.
Take `O=C1C(Cc2ccc(O)cc2)NC(=S)N1Cc1ccccc1` (stereo unspecified): the reporter increase was -2.34%.
Consider `Cc1cc(C)cc(NS(=O)(=O)c2ccc(F)cc2)c1`, for which the reporter increase was -2.79%.
Regarding `CC#CC[N+](C)(C)CCCCCC`, the reporter increase was 3.56%.
For `COc1ccc(C(=O)N/N=C(\C)CC(=O)Nc2ccc(Cl)cn2)cc1`, the reporter increase is 0.12%.
Regarding `CC(C)CCNC(=O)C1CCC(CNc2c(N3CCC(C)CC3)c(=O)c2=O)CC1` (stereo unspecified), the reporter increase is -0.83%.
For `COc1ccc(CCn2c(NN=C3CCCC3)nc3c2c(=O)[nH]c(=O)n3C)cc1`, the reporter increase was -2.59%.
Turning to `CCCS(=O)(=O)N1CCCC(C(=O)N2CCN(c3ccccc3)CC2)C1` (stereo unspecified), the reporter increase was -1.94%.
On to `CCOC(=O)c1c(/N=C/C2C(=O)CC(C)(C)CC2=O)sc(C)c1C`, for which the reporter increase was 12.6% (active).
On to `O=C(O)C#Cc1cccc2ccccc12`, for which the reporter increase was 6.16%.
Take `Cc1cc(C(=O)OCC(=O)Nc2nccs2)c2ccccc2n1`: the reporter increase was -2.08%.
Turning to `CC(C)=C1SC(N2CCN(c3ccc(C)c(Cl)c3)CC2)=NC1=O`, the reporter increase was -2.39%.
Turning to `CCCCOc1ccc(CON(C(C)=O)C(C)=O)cc1Cl`, the reporter increase is -0.35%.
For `Brc1ccc2nc(N3CCCC3)sc2c1`, the reporter increase is 18.3% (active).
In the case of `Cc1nnc(CN(C)Cc2cn[nH]c2-c2ccc(-c3ccccc3)cc2)o1`, the reporter increase is 10.8% (active).
Regarding `CC(NS(=O)(=O)c1ccccc1)c1n[nH]c(=S)n1-c1ccccc1` (stereo unspecified), the reporter increase is 0.56%.
Take `CCc1ccc[n+](-c2nc([O-])sc2C=O)c1`: the reporter increase is 10.2% (active).
For `CC(=O)c1cc(C#N)c(SCC(=O)Nc2nccs2)nc1C`, the reporter increase was 8.83% (active).
As for `CC(C)c1cc(CN2CCOCC2)cc(C(C)C)c1O`, the figure is 1.64%; as for `CCn1c(C(C)NC(=O)c2ccc(C)cc2)n[nH]c1=S` (stereo unspecified), -0.98%.
As for `COc1ccc(Cl)cc1NC(=O)CCN1CCOCC1`, the figure is -3.24%.
Turning to `CCN(CC)CCOc1ccc2c(c1)C(=NNC(=O)c1ccccn1)c1cc(OCCN(CC)CC)ccc1-2`, the reporter increase is 13% (active).
Take `NNC(=O)C1CCCn2c1nc1sc3c(c1c2=O)CCCC3` (stereo unspecified): the reporter increase is -0.79%.
As to `O=c1[nH]c(SCc2cccc(F)c2)nc2ccccc12`, the reporter increase is -1.83%.
As to `CN1CCN(C(c2cc3cc4c(cc3[nH]c2=O)OCCO4)c2nnnn2C2CCCC2)CC1` (stereo unspecified), the reporter increase was 11.8% (active).
In the case of `Fc1ccc(COc2cccc(-c3n[nH]c(=S)o3)c2)cc1`, the reporter increase was -0.05%.
With `CCOc1ccccc1C(=O)NCc1ccco1`, the reporter increase is -0.54%.
The same measure for `COc1ccc(/C=N/NC(=O)CNC(=O)c2ccc(S(=O)(=O)N3CCCC3)cc2)c(OC)c1`: 0.74%.
Take `Nc1c(-c2ccc(F)cc2)cnc2ncnn12`: the reporter increase was -2.59%.
Regarding `Nc1c(C(=O)NCc2ccccc2)sc2nc3c(cc12)C(=O)CCC3`, the reporter increase is 2.8%.
For `Cc1nc(-c2nnc(SCC(=O)Nc3cc(C(F)(F)F)cc(C(F)(F)F)c3)n2C)cs1`, the reporter increase is 2.29%.
The same measure for `CCCC(=O)n1nc(-c2ccccc2)nc1N`: -0.53%; for `O=C(O)C1CCN1C1CCCCC1` (stereo unspecified): 8.91% (active); for `c1c2c(cc3sc(N4CCCCC4)nc13)OCCO2`: -3.23%.
Regarding `O=C(CNCc1ccc(F)cc1)Nc1ccccc1-c1ccccc1`, the reporter increase was 11.8% (active).
Regarding `O=S(=O)(Nc1ccc(Cl)cn1)c1cnc(Cl)c(Br)c1`, the reporter increase was -0.3%.
The same measure for `COC(=O)c1cc2c(N)c(C(=O)c3ccc(Cl)cc3)sc2nc1C(OC)OC`: -2.57%; for `N/C(=N\OC(=O)c1cc(-c2ccccc2)nc2ccccc12)c1ccncc1`: 2.66%; for `CCOC(=O)c1nnn2c3ccccc3c(=O)n(C)c12`: -0.3%.
`FC(F)(F)c1cccc(-c2nc(COc3ccc(Cl)cc3Cl)no2)c1`: the reporter increase was 1.86%.
As for `Cc1ccc2c(Cl)c(C(=O)Nc3nn[nH]n3)sc2c1`, the reporter increase was -0.87%.
For the compound `O=c1cc(CSc2ccccn2)nc(N2CCN(c3ccccc3)CC2)[nH]1`, the reporter increase was 10.3% (active).
In the case of `COc1ccccc1NC(=O)c1cc(Cl)nc2ccccc12`, the reporter increase was 0.15%.
The same measure for `CCOC(=O)c1c(C)oc2cc(Br)c(OCC(N)=O)cc12`: 8.52%; for `CCOc1ccc(OCC)c(NC(=O)C2CCN(S(=O)(=O)c3c(C)noc3C)CC2)c1`: 11.6% (active).
For `COc1cc(CC(=O)N/N=C/c2ccccc2)c([N+](=O)[O-])cc1OC`, the reporter increase was 10.2% (active).
Consider `O=C(N/N=C/c1coc2ccccc2c1=O)c1cc2ccccc2o1`, for which the reporter increase is 2.23%.
Regarding `Cn1c(CSCC(=O)Nc2ccccc2)nnc1SCc1ccccc1`, the reporter increase was -1.68%.
For the compound `COc1ccccc1NC(=O)C1=C(C)NC(=O)NC1c1ccc(C)s1` (stereo unspecified), the reporter increase was 9.03% (active).
The same measure for `O=C(CSc1nnnn1-c1ccc(O)cc1)c1ccc(F)cc1`: -3.92%; for `CC(C)(C)c1ccc(/C=C/C(=O)NC2CCS(=O)(=O)C2)cc1` (stereo unspecified): 2.93%.
On to `COCCCNC(=S)NC(=O)c1ccccc1`, for which the reporter increase was 1.37%.
As to `O=C(NNC(=O)c1cc2c(s1)CCCC2)c1ccccc1`, the reporter increase is 4.34%.
`COc1ccc(C2c3ccc(O)cc3Oc3ncn(CCCO)c(=N)c32)cc1OC` (stereo unspecified): the reporter increase is 2.84%.
The same measure for `CCOP(=O)(OCC)C(Nc1cccc(C)c1)c1ccc(F)cc1` (stereo unspecified): 10.8% (active); for `O=C(Nc1ccccc1)C1CC(=O)n2c(nc3ccccc32)N1` (stereo unspecified): -0.1%.
Turning to `COc1ccc(NC(=O)C2=C(C)NC(=O)NC2c2ccccc2[N+](=O)[O-])cc1` (stereo unspecified), the reporter increase is 0.32%.
Consider `O=C(O)Cc1csc(-c2cccc(Oc3ccccc3)c2)n1`, for which the reporter increase is 3.33% and -2.75%.
On to `Cc1nc(/N=C(\N)NC(=O)NC2CCCCC2)nc2ccccc12`, for which the reporter increase is -1.12%.
For `O=C(Nc1ccc2nc3n(c(=O)c2c1)CCCCC3)c1ccccc1Cl`, the reporter increase was 0.41%.
`Cc1nnc(SCc2cc(=O)[nH]c(N3CCN(Cc4ccccc4)CC3)n2)s1`: the reporter increase is 0.09%.
Consider `Oc1ccc(-c2nnc(Nc3ccccc3)c3ccccc23)cc1`, for which the reporter increase was -2.97%.
For `O=C(CCNc1n[nH]c(=O)[nH]c1=O)N/N=C\c1ccc(Br)cc1`, the reporter increase is -1.51%.
Regarding `Cn1c(=O)c2c(nc(N3CCCCCC3)n2CC(=O)c2ccc(Br)cc2)n(C)c1=O`, the reporter increase is -1.77%.
Consider `COC(=O)c1sccc1NN1C(=O)c2ccccc2C1=O`, for which the reporter increase was -2.49%.
`CCOC(=O)c1c(C)oc2ccc(OCC(=O)N(CC)CC)cc12`: the reporter increase is -2.85%.
Take `COCc1cc(=O)oc2cc(NS(=O)(=O)c3ccc(C)cc3)ccc12`: the reporter increase was 5.18%.
Regarding `[O-][N+]12CCCCC1CCCC2CO` (stereo unspecified), the reporter increase is -2.55%.
`O=C(Nc1cccnc1)c1cc([N+](=O)[O-])ccc1Cl`: the reporter increase is -1.81%.
Regarding `CC(=O)Nc1ccc(S(=O)(=O)Nc2nc(-c3ccc(C(C)(C)C)cc3)cs2)cc1`, the reporter increase is 3.64%.
For the compound `O=C(c1cc(COc2c(F)cccc2F)on1)N1CCSCC1`, the reporter increase is -0.41%.
`Cn1c2ccccc2c2cc(/C=C(\NC(=O)c3ccccc3)C(=O)NCC(=O)O)ccc21`: the reporter increase is -0.33%.
`CCOC(=O)c1cc(NC(=O)c2cccnc2)cc(C(=O)OCC)c1`: the reporter increase is -1.21%.
`CC(C)N(C(=O)c1ccc(-c2ccccc2F)cc1)C(C)C`: the reporter increase was 1.6%.
On to `c1cnc(Nc2nc(-c3ccc4ccccc4c3)cs2)nc1`, for which the reporter increase is -0.11%.
The same measure for `O=S(=O)(/N=C(/Nc1ccccn1)c1ccccc1)c1ccc(Cl)cc1`: -2.13%; for `CCCC1=Nc2cc(C(=O)NCc3ccco3)ccc2Sc2ccccc21`: 11.6% (active); for `CC(C)(C)NC(=O)CN(C(=O)c1ccc(Cl)nc1)c1cccc2ccccc12`: -1.92%.
The same measure for `COc1ccc(N=Nc2ccc(O)c(P(=O)(c3ccccc3)c3ccccc3)c2)cc1`: 2.24%.
As to `Cc1ccc(N2C(=O)CC(N3CCSCC3)C2=O)c(C)c1` (stereo unspecified), the reporter increase is -2.9%.
